Results on five compounds are retold here after PubChem BioAssay.

Calls of active or inactive are those of the source.

Test [1] is described as follows: small molecules captured by biotinylated probe aFSTL3 – biochemical, small-molecule microarray, fluorescence 635/667, stem cell growth factor project, primary screen (AID 1064).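 Also: measures binding of the biotinylated anti-FSTL3 antibody to printed compounds.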 The settings on record: higher = more signal.
Test [2] can be described thus: binders from COS7 lysate, DM2A8 probe, primary screen, torsin A project, cell lysate, small-molecule microarray, fluorescence 635/667 (AID 1065). The settings on record: higher = more signal, COS7 lysate expressing mutant human TOR1A.
Test [3] can be described thus: small molecules captured by biotinylated probe aFGF2 – biochemical, small-molecule microarray, fluorescence 635/667, stem cell growth factor project, primary screen (AID 1067).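 Also: measures binding of biotinylated aFGF2 protein to printed compounds on slides; z-score merges feature fluorescence and signal-to-noise across triplicate slides.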 The settings on record: higher = more signal.
Test [4] is described as follows: small molecules captured by biotinylated probe aFGF10 – biochemical, small-molecule microarray, fluorescence 635/667, stem cell growth factor project, primary screen (AID 1071).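 Also: score merges 667 nm spot intensity and signal to noise from triplicate slides.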 The settings on record: higher = more signal.
The target in test [5] is Neurogenic locus notch homolog protein 2 (Homo sapiens) (UniProt Q04721). Nature of the test: small molecules binding Notch2 protein – biochemical, small-molecule microarray, 635 nm fluorescence, stem cell growth factors, primary screen (AID 1073). The settings on record: higher = more signal.
For test [6], the target named is Pro-neuregulin-1, membrane-bound isoform (Homo sapiens) (UniProt Q02297). Briefly: small molecules binding neuregulin-1 protein – biochemical, small-molecule microarray, fluorescence 635/667, psychiatric disease protein project, primary screen (AID 1075).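 Also: score combines 667 nm spot fluorescence with signal to noise.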 Conditions: NRG1 binding, 635 nm fluorescence, higher = more signal.
In test [7] the test system is Neuregulin-1 EGF-like domain. Nature of the test: small molecules binding NRG1 EGF domain – biochemical, small-molecule microarray, 635 nm fluorescence, primary screen (AID 1081).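 Also: binding of the protein to compounds printed on small-molecule microarray slides.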 Conditions: higher = more signal.
A short description of test [8]: FRG1 expression reporter modulators in myotubes – cell-based, C2C12 myotubes, firefly/Renilla luciferase, luminescence, FRG1 inhibition for FSHD, primary screen (AID 1084). Conditions: FRG1 promoter luciferase, higher = more signal, called active from +8 up or from −8 down.
The nature of test [9]: small molecules captured by biotinylated probe aFST – biochemical, small-molecule microarray, fluorescence 635/667, stem cell growth factor project, primary screen (AID 1086).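 Also: score merges 667 nm fluorescence with signal-to-noise of each printed compound spot.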 The settings on record: higher = more signal.
Test [10] can be described thus: binders of probe aHhip on microarray, primary screen, stem cell growth factor project, biochemical, small-molecule microarray, fluorescence 635/667 (AID 1087).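 Also: score merges spot fluorescence at 667nm with spot signal to noise ratio.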 Conditions: higher = more signal.
Test [11] deals with PRMT1 (protein arginine N-methyltransferase 1). Briefly: small molecules binding arginine methyltransferase PRMT1 – biochemical, small-molecule microarray, 635 nm fluorescence, primary screen (AID 1088).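 Also: binding of Prmt1 protein to compounds spotted on small-molecule microarray slides.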 The settings on record: higher = more signal.
Test [12] is described as follows: growth effects on S. cerevisiae YJM789 – YJM789 clinical isolate, OD600, 24 h, basal, primary screen (AID 1089).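 Also: growth of clinical yeast isolate S. cerevisiae YJM 789 seeded 1000 cells per well; test concentration not given here.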 The settings on record: higher = more signal, called active from +8 up or from −8 down.
A short description of test [13]: S. pombe growth modifiers, basal conditions – strain 972, OD600, 24 h, no modulator, primary screen (AID 1090).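 Also: basal condition with compound alone and no growth modifier present; test concentration not given here.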 The settings on record: S. pombe 972 growth, higher = more signal, called active from +8 up or from −8 down.
Test [14] in a line: budding yeast growth modifiers under rapamycin – strain BY4716, OD600, 96 h, primary screen (AID 1091). Also: test concentration not given here. The settings on record: S. cerevisiae BY4716 + rapamycin, higher = more signal, called active from +8 up or from −8 down.
Test [15] deals with Torsin-1A-interacting protein 2 (Homo sapiens) (UniProt Q8NFQ8). Briefly: small molecules binding lysate-expressed LULL1 – cell lysate, human LULL1 lysate, 635/667 nm fluorescence, primary screen (AID 1092).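 Also: probe is lysate of COS7 cells overexpressing human LULL1; score merges per-feature 667 nm fluorescence with signal-to-noise.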 The settings on record: small-molecule microarray, hLULL1 lysate binding, 635 nm fluorescence; higher = more signal.
Test [16] in a line: optical density change of DRC41 E. coli – strain DRC41, OD650, 24 h, E. coli filamentation project, primary screen (AID 1093).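 Also: MC1000 strain lacking acrAB efflux and sulA so SOS filamentation is blocked; test concentration not given here.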 The settings on record: E. coli DRC41 growth, higher = more signal, called active from +8 up or from −8 down.
Test [17] can be described thus: probe aLefty2 binding to arrayed compounds – biochemical, biotinylated probe, 635/667 nm fluorescence, primary screen (AID 1094).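 Also: score merges spot fluorescence near 667 nm with spot signal-to-noise ratio.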 Conditions: small-molecule microarray, higher = more signal.
Test [18] concerns Noggin (protein binding on small-molecule microarray). Nature of the test: small molecules binding Noggin protein – biochemical, 635/667 nm fluorescence, primary screen (AID 1095).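 Also: score merges 667 nm feature fluorescence with signal to noise over triplicate slides.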 The settings on record: 635 nm fluorescence, higher = more signal.
The target in test [19] is Neurogenic locus notch homolog protein 3 (Homo sapiens) (UniProt Q9UM47). Briefly: small molecules binding NOTCH3 protein – biochemical, 635/667 nm fluorescence, primary screen (AID 1096). Conditions: small-molecule microarray, 635 nm fluorescence, higher = more signal.
Test [20] can be described thus: probe aEGFR binding to arrayed compounds – biochemical, biotinylated probe, 635/667 nm fluorescence, primary screen (AID 1097).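 Also: probe is a biotinylated anti-EGFR antibody binding compounds printed on slides; score combines fluorescence near 667 nm and signal to noise of each spot.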 Conditions: small-molecule microarray, higher = more signal.

Sequence of Neurogenic locus notch homolog protein 3 (Homo sapiens) (Q9UM47 whole entry, looked up): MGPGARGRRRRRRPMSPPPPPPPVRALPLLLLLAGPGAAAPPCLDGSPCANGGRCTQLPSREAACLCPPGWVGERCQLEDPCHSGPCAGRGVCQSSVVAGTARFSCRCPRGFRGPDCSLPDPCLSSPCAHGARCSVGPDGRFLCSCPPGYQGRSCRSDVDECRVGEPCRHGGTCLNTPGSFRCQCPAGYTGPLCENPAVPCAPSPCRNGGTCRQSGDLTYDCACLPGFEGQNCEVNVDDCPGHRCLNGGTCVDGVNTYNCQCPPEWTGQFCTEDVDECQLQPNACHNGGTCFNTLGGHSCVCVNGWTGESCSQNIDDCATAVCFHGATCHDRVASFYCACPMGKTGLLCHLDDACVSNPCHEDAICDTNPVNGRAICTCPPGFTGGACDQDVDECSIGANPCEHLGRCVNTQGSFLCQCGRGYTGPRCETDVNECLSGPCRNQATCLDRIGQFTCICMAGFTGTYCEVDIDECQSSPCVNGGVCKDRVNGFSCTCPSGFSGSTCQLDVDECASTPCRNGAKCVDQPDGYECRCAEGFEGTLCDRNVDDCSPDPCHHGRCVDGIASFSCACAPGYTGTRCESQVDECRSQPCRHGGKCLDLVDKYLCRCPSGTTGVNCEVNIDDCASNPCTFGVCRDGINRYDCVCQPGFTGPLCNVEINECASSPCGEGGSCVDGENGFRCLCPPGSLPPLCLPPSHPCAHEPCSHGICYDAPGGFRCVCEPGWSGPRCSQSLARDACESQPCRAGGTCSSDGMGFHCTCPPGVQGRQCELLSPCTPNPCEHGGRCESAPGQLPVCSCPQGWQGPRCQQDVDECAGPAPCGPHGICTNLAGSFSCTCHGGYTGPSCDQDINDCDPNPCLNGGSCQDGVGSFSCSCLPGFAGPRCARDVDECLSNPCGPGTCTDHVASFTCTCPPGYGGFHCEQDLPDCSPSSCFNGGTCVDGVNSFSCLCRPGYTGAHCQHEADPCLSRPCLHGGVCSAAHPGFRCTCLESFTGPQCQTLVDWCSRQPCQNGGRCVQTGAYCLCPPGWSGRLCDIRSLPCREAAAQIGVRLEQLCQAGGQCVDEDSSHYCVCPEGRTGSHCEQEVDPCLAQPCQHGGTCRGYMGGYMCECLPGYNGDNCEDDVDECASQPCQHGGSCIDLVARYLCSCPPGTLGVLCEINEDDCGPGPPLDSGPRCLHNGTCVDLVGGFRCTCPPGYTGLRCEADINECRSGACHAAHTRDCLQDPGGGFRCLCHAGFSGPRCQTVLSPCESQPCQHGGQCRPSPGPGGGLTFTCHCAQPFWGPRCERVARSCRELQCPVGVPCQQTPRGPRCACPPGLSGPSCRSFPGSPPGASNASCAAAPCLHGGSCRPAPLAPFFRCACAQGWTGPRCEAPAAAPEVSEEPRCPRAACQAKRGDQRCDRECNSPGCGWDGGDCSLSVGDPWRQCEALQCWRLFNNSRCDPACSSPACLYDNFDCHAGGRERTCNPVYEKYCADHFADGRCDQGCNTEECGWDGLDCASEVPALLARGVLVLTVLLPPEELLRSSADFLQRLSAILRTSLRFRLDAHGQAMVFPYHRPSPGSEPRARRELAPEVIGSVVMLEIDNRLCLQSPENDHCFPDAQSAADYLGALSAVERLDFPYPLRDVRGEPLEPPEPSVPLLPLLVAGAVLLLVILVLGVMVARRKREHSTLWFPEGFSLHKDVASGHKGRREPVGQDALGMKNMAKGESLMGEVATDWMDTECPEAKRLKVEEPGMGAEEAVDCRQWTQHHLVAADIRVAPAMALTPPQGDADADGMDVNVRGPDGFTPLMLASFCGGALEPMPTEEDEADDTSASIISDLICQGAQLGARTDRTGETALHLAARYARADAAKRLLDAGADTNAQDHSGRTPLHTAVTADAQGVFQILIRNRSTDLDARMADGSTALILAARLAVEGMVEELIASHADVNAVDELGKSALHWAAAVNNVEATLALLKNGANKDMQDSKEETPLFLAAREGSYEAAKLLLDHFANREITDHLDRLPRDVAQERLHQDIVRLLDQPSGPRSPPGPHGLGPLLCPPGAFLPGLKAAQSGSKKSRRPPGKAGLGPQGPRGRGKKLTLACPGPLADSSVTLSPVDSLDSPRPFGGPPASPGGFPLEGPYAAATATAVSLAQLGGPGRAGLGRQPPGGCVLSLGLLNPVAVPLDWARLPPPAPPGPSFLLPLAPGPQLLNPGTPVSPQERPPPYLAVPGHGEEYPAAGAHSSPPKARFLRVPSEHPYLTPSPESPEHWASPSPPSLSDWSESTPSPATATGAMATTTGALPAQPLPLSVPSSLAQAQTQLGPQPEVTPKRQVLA
Sequence of Neurogenic locus notch homolog protein 2 (Homo sapiens) (Q04721 whole entry, looked up, canonical isoform): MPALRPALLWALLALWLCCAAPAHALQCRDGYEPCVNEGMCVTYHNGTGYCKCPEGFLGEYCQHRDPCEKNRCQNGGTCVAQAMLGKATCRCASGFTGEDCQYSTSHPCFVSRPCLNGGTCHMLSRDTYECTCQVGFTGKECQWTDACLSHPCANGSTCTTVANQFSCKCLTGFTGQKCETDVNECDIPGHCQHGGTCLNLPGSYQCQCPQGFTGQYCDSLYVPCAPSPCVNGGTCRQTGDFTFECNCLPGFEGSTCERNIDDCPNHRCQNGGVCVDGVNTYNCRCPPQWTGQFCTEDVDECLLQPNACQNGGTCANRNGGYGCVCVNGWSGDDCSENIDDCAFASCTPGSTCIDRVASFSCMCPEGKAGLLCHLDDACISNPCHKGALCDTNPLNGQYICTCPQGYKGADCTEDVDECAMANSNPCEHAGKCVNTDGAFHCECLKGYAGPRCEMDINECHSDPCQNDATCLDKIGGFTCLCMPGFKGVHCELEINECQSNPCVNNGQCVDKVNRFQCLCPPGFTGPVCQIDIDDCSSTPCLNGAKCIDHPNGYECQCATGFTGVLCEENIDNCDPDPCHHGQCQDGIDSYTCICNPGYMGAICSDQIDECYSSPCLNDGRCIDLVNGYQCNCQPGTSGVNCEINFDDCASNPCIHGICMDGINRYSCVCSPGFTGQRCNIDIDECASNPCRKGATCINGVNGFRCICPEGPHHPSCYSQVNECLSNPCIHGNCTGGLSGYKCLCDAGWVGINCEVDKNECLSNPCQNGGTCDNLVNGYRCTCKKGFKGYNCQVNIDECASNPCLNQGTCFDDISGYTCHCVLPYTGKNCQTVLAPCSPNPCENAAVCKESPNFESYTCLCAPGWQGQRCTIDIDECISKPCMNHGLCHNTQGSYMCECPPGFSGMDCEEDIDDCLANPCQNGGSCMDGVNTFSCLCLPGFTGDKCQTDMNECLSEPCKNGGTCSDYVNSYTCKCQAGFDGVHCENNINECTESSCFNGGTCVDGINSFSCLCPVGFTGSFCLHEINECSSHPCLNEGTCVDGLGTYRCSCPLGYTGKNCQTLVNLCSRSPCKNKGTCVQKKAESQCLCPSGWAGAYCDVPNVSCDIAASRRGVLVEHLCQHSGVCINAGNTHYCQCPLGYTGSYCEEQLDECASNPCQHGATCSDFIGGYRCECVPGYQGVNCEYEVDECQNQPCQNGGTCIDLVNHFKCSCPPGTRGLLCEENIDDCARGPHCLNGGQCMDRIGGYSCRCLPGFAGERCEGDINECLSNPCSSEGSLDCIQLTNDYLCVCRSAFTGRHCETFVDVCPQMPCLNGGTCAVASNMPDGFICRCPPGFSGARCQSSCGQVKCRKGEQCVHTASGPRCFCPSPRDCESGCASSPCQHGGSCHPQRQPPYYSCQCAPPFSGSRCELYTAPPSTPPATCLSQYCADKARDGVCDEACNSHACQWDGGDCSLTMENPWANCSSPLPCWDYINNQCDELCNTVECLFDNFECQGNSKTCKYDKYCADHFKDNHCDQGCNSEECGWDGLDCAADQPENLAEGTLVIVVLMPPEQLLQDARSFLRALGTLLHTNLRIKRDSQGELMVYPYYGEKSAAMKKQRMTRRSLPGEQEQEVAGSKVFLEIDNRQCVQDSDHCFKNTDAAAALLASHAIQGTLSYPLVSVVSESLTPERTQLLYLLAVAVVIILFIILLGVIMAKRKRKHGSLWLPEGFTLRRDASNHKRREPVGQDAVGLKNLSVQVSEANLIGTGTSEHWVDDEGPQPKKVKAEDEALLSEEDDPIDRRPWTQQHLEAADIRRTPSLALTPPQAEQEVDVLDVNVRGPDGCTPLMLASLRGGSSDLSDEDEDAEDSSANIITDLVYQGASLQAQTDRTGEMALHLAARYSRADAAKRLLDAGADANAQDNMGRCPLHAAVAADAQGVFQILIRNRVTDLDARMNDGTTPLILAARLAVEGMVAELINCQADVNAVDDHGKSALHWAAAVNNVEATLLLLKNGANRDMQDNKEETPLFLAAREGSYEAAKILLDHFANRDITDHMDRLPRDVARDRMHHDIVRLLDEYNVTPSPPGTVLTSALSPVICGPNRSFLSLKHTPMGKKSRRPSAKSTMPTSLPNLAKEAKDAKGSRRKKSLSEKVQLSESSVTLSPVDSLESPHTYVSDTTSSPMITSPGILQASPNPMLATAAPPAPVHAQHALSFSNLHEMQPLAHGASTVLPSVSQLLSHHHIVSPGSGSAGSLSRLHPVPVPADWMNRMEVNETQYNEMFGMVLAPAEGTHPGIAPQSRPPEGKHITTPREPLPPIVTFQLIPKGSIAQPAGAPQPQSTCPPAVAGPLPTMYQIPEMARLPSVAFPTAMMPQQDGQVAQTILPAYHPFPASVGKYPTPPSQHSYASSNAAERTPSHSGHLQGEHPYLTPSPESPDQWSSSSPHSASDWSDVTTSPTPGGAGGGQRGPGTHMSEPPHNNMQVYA

As for `COC(=O)c1c(CC[C@@H](CO)NC(=O)N[C@H](Cc2ccccc2)Cn2cc(-c3ccccc3N)nn2)oc(C(C)=O)c1C(=O)OC`, the composite z-score is 0.718 in [1]; 0.799 in test [2]; 0.241 in test [3]; 0.465 in test [4]; 0.269 in test [5]; 0.939 in test [6]. The composite z-score in test [7] was 0.71; in test [9], 0.914; in test [10], 0.176; in test [11] it was 1.19; in [15], 1.05; in [17], 0.323. In addition, the composite z-score in test [18] turned out to be 0.173; in [19], 0.492; in test [20] it was 0.195. In addition, the z-score was -0.52 (inactive) in test [8]; -0.231 (inactive) in [12]; -1.15 (inactive) in test [13]; 0.2 (inactive) in [14]; 0.382 (inactive) in [16].
As to `CO[C@@H]1COC(=O)CCC[C@@H](C)[C@H](OC)COC(=O)[C@H](Cc2ccccc2)NC(=O)CC=C[C@H]1C`, the composite z-score was -0.0731 in [1]; 1.42 in [2]; -0.186 in test [3]; -0.904 in test [4]; -1.13 in [5]; -0.87 in test [6]. Besides, the composite z-score in [7] was -1.25; in [9], -0.104; in test [10] it was -0.134; in test [11], -0.256; in [15] it was -2.01; in test [17] it was -0.178. Moreover, the composite z-score was 0.76 in test [18], -1.25 in [19] and -0.127 in test [20]. For the same compound, the z-score is 0.0446 (inactive) in test [8]; 0.449 (inactive) in test [12]; -0.529 (inactive) in test [13]; -0.341 (inactive) in test [14]; 0.0728 (inactive) in [16].
As for `CCN1C(=O)[C@H]2[C@H]3[C@H](O)C=CC(=O)[C@@H]3CC[C@H]2C1=O`, the composite z-score is -0.456 in [1]; 0.236 in test [2]; -0.0744 in test [3]; 0.393 in [4]; 0.602 in [5]; -0.132 in test [6]. Besides, the composite z-score in test [7] was 0.226; in test [9], 0.243; in [10], 0.312; in [11] it was -0.777; in [15], 0.0819; in [17], -0.0961. Moreover, the composite z-score was 0.701 in [18], 0.705 in test [19] and -0.094 in test [20]. In addition, the z-score in [8] was 0.669 (inactive); in test [12] it was 0.0131 (inactive); in test [13], -0.373 (inactive); in test [14], -0.624 (inactive); in test [16] it was 0.255 (inactive).
For the compound `COc1ccc(COC(=O)NN=C2C[C@@H](O)[C@@H](O)[C@@H]3[C@@H]4C(=O)N(c5ccc(F)cc5F)C(=O)[C@@H]4CC[C@@H]23)cc1`, the composite z-score in [1] is 0.827; in test [2], 0.515; in test [3] it was -0.0342; in test [4] it was -0.299; in [5], -0.392; in test [6] it was 0.0565. The composite z-score is -1.13 in [7]; 0.562 in test [9]; 0.168 in [10]; -1.42 in test [11]; -0.524 in [15]; 0.0215 in [17]. Moreover, the composite z-score in test [18] was -0.0901; in [19], 0.14; in [20], -0.117. Further, the z-score in [8] was -0.138 (inactive); in [12], 0.935 (inactive); in [13], -0.423 (inactive); in test [14] it was 0.0088 (inactive); in [16] it was 0.488 (inactive).
As to `CCOC(=O)[C@H](CC(C)C)NC(=O)CCC1CC(OC(=O)NCc2cccc3ccccc23)CC2(CCCC(COC(=O)NCCN3CCOCC3)O2)O1` (stereo not given in full), the composite z-score in test [1] is -0.589; in test [2], 0.393; in test [3] it was -0.0788; in [4], 0.497; in test [5], 0.999; in test [6] it was 0.442. Besides, the composite z-score in [7] was 0.983; in test [9] it was 0.112; in test [10], 0.0176; in test [11], 1.57; in test [15], 2.36; in test [17] it was -0.173. Moreover, the composite z-score was 0.344 in [18], 1.11 in test [19] and -0.0828 in test [20]. In addition, the z-score in [8] was 0.986 (inactive); in test [12], -1.26 (inactive); in [13], 0.557 (inactive); in test [14] it was -1.04 (inactive); in test [16], -0.737 (inactive).
